Shown are actives, neighbours in structure and some others; about 0.41% of the full set was active somewhere.
GAA spleen mod – inhibitors or activators of human alpha-glucosidase in spleen homogenate. human spleen homogenate, 4-MU-alpha-glucoside fluorescence. Potency, µM (top dose mostly 79.9 µM), without a hit: at the top dose activity change, negative = inhibition, usual class: inhibitors. actives 0.006% (n = 240,000);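 further: potency means the concentration at half of the fitted maximal effect; 0% = enzyme with vehicle and -100% = no enzyme basal signal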
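AC50 values come from Hill-equation fits of concentration-response data, normalized to no-enzyme and full-activity controls. Enzyme source: 1 ug human spleen homogenate; 1 mM fluorogenic 4-MU glucoside, pH 5.0 citrate buffer, 37 C, 40 min.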
GAA glycogen mod – alters human alpha-glucosidase cleavage of glycogen | actives 0.38% (n = 300,000) | recombinant GAA, glycogen substrate, Amplex Red glucose oxidase fluorescence | P10253 | Potency, µM (highest dose often 76.4 µM), for inactives: at the highest dose activity change, negative = inhibition, usual class: inhibitors;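 further: potency means the concentration at half of the fitted maximal effect; 0% = full enzyme reaction and -100% = no-enzyme basal signal; the screen sought inhibitors and activators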
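Recombinant human enzyme (4 nM); glycogen substrate; 37 C, 40 min, pH 5.0. Readout: coupled glucose oxidase/Amplex Red fluorescence.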
N370S GC – inhibits or activates N370S mutant glucocerebrosidase | P04062 | N370S GC spleen homogenate, 4MU-glucoside fluorescence | Potency, µM (series often up to 59.4 µM), for the others: top-dose activity change, negative = inhibition, usual class: inhibitors | actives 0.092% (n = 330,000);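 further: potency means the concentration at half of the fitted maximal effect; 0% = full enzyme activity and -100% = no enzyme basal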
aGal spleen mod – inhibitors or activators of human alpha-galactosidase in spleen homogenate | P06280 | human spleen homogenate, 4MU-alpha-Gal fluorescence, 40 min | Potency, µM (highest dose often 80 µM), for the others: at the top dose activity change, negative = inhibition, most hits filed as inhibitors | actives 0.008% (n = 240,000) | AID 2107;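 further: potency means the concentration at half of the fitted maximal effect; 0% = enzyme with vehicle and -100% = no enzyme basal signal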
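qHTS titration in buffer at pH 5.0. Alpha-galactosidase activity in spleen homogenate was measured via 4-methylumbelliferone release from 1 mM fluorogenic substrate after 40 min at 37C and a pH 10 stop. AC50 came from Hill fits of control-normalized data.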
GAA inhib – blocks human lysosomal alpha-glucosidase. Potency, µM (series often up to 76.9 µM), inactives show at the highest dose activity change, negative = inhibition, most hits filed as inhibitors. P10253. purified human GAA, 4-MU-alpha-glucoside fluorescence. actives 0.005% (n = 200,000);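 further: potency means the concentration at half of the fitted maximal effect; plate controls were uninhibited enzyme wells for no effect and no-enzyme background for full effect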
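qHTS format, compound range up to 77 uM. Human lysosomal enzyme at 4 nM, 400 uM 4-MU glucoside substrate, pH 5.0, 20 min room temperature; fluorescence after alkaline stop gives activity normalized to controls.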
GLA inh pH 4.5 – blocks human alpha-galactosidase A at pH 4.5 | P06280 | purified enzyme, 4-MU-alpha-Gal fluorescence, pH 4.5 | activity change, negative = inhibition, % at 105 µM | 230,000 tested, under 10 active;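 further: 0% = full activity with enzyme and -100% = basal without enzyme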
Target sequence (P06280 whole entry, looked up): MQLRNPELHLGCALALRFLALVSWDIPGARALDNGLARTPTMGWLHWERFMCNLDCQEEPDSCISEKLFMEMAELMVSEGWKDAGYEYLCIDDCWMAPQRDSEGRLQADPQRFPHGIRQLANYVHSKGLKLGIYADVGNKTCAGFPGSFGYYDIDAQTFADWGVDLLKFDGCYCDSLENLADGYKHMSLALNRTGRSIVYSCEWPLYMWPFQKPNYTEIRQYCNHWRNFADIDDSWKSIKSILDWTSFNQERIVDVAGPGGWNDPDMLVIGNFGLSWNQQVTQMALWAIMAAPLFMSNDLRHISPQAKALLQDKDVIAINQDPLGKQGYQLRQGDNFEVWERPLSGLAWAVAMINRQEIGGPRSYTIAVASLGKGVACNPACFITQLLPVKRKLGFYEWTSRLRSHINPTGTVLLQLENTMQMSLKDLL
* = called active by the depositor; u = inconclusive; x = not tested or not shown; [ ] = another dose, or the depositor's remark. The call rests on the fitted dose curve; in most records, active means well fitted curve in the direction sought with a large enough effect; inconclusive means small, poorly fitted or top-dose-only effect, or another doubt; inactive means no such curve, though single readings can be large; an effect the other way counts as inactive or inconclusive.

SMILES	GAA spleen mod	GAA glycogen mod	N370S GC	aGal spleen mod	GAA inhib	GLA inh pH 4.5
O=C(CSc1nnc(CNC(=O)c2c(F)cccc2Cl)o1)Nc1ccccc1F	x	-10%[76.3 µM]	x	x	x	x
O=C(N/N=C/c1ccc(O)c(O)c1)NC12CC3CC(CC(C3)C1)C2	x	10µM*	22%	x	x	x
Cc1nc(Nc2ccc(S(N)(=O)=O)cc2)sc1-c1ccccc1	x	6%	1%	x	x	x
COC(=O)C(N)Cc1ccc(O)c(O)c1 (configuration not stated)	-11%	3.1µM*	-6%	-4%	-3%	6
CC(=O)Cc1cc(O)c2ccccc2c1OC(=O)c1ccccc1	-8%	8.9µM*	-28%	7%	u	-18
CCc1ccccc1NC(=O)N(C)CCc1c(C)nn(C)c1C	x	-7%[76.3 µM]	x	x	x	x
CCOc1ccc(C(C)=O)cc1COc1ccc(-c2nnco2)cc1	x	x	11µM*	x	x	x
Cc1cc(C)cc(N(CC(=O)NC2CCCC2)S(=O)(=O)c2c(C)[nH]c(=O)[nH]c2=O)c1	2%	6%	3.5µM*	8%	x	2
COc1cccc(/C=N/Nc2ccc(S(=O)(=O)O)cc2)c1O	1%	7.9µM*	-4%	-3%	5%	6
O=C(NNC(=O)c1sccc1-n1cccc1)Nc1ccccc1	5%	13µM*	3%	1%	1%	-15
O=c1cc(-c2ccccc2)oc2c(O)c(O)ccc12	16%	x	-12%	22%	x	-11
CS(=O)(=O)Nc1c(O)ccc2c1CCCC2C1=NCCN1 (configuration not stated)	3%	x	-1%	-10%	x	x
COc1cccc([C@@H]2Oc3ccc(OC)cc3/C(=N/O[C@@H](C)CN3CCCc4nc(C)c(C)cc43)[C@@H]2O)c1	1%[17.4 µM]	x	2%[12.8 µM]	3%[17.5 µM]	x	x
CCN(C(=O)c1coc(=O)c(Br)c1)c1ccc2c(c1)OCO2	3%	18µM*	15%	19%	u	19
COc1ccccc1-c1nnc2n1N=C(c1ccc(O)c(O)c1)CS2	-1%	11µM*	-6%	-1%	-7%	-3
CN1CC(=O)N2Cc3[nH]c4ccccc4c3C[C@H]2C1=O	x	-6%	-7%	x	x	x
O=C1CC[C@@]23/C=C/C(=O)NCCCCNCCCNC(=O)/C=C/c4ccc(c2c4)OC3C1 (some centres not stated)	3%	x	19%	5%	x	3
CC12CCC(C(=O)NNc3ccccc3)(OC1=O)C2(C)C (configuration not stated)	-4%	28µM*	-15%	0%	5%	-1
CC1(C)CN(c2ccccc2)N(C(=O)c2ccc(C#N)cc2)C1=O	-1%	20µM*	11%	12%	-1%	-1
CCOc1ccc(/C=C(\C#N)c2nc(-c3cc4ccccc4oc3=O)cs2)c(OCC)c1	x	-11%[76.3 µM]	x	x	x	x
Clc1ccccc1-c1nc(NCc2cccnc2)c2ccccc2n1	3%	x	16µM*	9%	x	x
Cc1ccccc1CNC(=O)Nc1cccs1	0%	u	7%	5%	5%	-23
C#CCOCCOCCOCCNc1nc(N2CCN(C(=O)CCCCCCCCCCNC(=O)Cn3cc(C[C@@H](C)O)nn3)CC2)nc(N2CCN(C(=O)CCCCCCCCCCNC(=O)[C@H](CCCN=C(N)N)n3cc(C[C@@H](C)CC)nn3)CC2)n1	x	x	2.8µM*	x	x	x
COc1cc(CNc2ccc3[nH]c(=O)[nH]c3c2)cc(Br)c1OCC(=O)NC(C)(C)C	-5%	14µM*	x	-1%	-15%	-3
Oc1cc2c(cc1O)[C@@H](c1ccccc1)CNCC2	4%	1.8µM*	13%	4%	3%[15.4 µM]	7
SMILES	GAA spleen mod	GAA glycogen mod	N370S GC	aGal spleen mod	GAA inhib	GLA inh pH 4.5
CC1(C)CC(=O)C=C(NNC(=O)c2ccccc2O)C1	2%	45µM*	9%	0%	-11%	0
COC(=O)c1ccc(NC(=O)CSc2cn(CC(=O)N3CCCCCC3)c3ccccc23)cc1	x	-6%[76.3 µM]	x	x	x	x
CC(C)c1ccc(NC(=O)C2(C)Cc3ccccc3C(=O)O2)cc1 (configuration not stated)	x	-1%[76.3 µM]	x	x	x	x
Cc1cc(O)c(N)c(C)c1Cl	3%	8.9µM*	-5%	1%	0%	4[21.1 µM]
Cc1noc(C)c1C(=O)NNc1ccc(C(C)C)cc1	12%	40µM*	9%	14%	-5%	8
COC(=O)N[C@H](C[N+](=O)[O-])c1cccc(C)c1	5%	x	-1%	-6%	x	-11
C/C=C/C1=CC2=CC(=O)C(C)(OC(=O)c3c(C)cc(O)cc3O)C(=O)C2=CO1 (configuration not stated)	-6%	x	-3%	9%	x	-4
O=C(c1ccc2ccccc2c1)N1CCN(c2ccc(O)cc2)CC1	-1%	18µM*	-19%	6%	5%	-23
COc1cc(C(=O)O[C@@H]2CC3CC[C@]2(C)C3(C)C)ccc1O	-3%	x	3%	0%	x	x
O=C(CN1CCN(S(=O)(=O)c2ccc(F)cc2)CC1)c1ccc(O)c(O)c1	-10%	10%	u	-7%	u	-12
Cc1c(NC2=C(Cl)C(=O)N(c3ccccc3)C2=O)c(=O)n(-c2ccccc2)n1C	-3%	10µM*	-12%	-5%	0%	-4
Oc1ccccc1-c1nc2cnccn2c1Nc1ccc2c(c1)OCCO2	-3%	7.9µM*	15%	3%	u	-5
COc1ccccc1C1Nc2cccc3cccc(c23)N1	0%	16µM*	-6%	2%	-3%	0
Cc1ccc(-c2cnc(NCc3c(F)cccc3Cl)n2C)cc1	x	22µM*	x	x	x	x
Cc1ccn2c(Nc3ccc4c(c3)OCO4)c(-c3ccc(C)o3)nc2c1	x	4µM*	x	x	x	x
O=C1CC(N(O)c2ccccc2)C(=O)N1c1ccc(Cl)c(Cl)c1 (configuration not stated)	-9%	u	7%	2%	x	-1
O=C(NCCN1CCOCC1)c1ccc2c(c1)N(Cc1ccccc1F)C(=O)c1ccccc1S2	-12%	0%	10µM*	-4%	-4%	-15
Nc1cc(C(=O)O)ccc1Nc1ccc(F)c(F)c1	3%	12µM*	-4%	5%	-6%	0
NC(N)=N/N=C/c1ccc(OCc2ccccc2)c(OCc2ccccc2)c1	x	-9%[76.3 µM]	11µM*	x	x	x
COc1ccc(N2CCN(C(=O)CSc3nnc(-c4cc5ccccc5cc4O)n3C)CC2)cc1	7%	-14%	8%	-1%	1%	4
CCN(C(=O)c1c(C)cc(=O)oc1C)c1ccc2c(c1)OCO2	-6%	2%	6%	-17%	0%	-6
COc1ccc(CCNC(=O)CS(=O)(=O)Cc2nc(-c3cccc(Cl)c3)oc2C)cc1OC	x	3%[76.3 µM]	x	x	x	x
CC1(C)CN(c2ccccc2)N(C(=O)c2ccc(F)cc2)C1=O	6%	-10%	1%	-3%	-1%	3
O=C(N/N=C1/C[C@@H](O)[C@@H](O)[C@@H]2[C@@H]3C(=O)N(C[C@@H]4CCCO4)C(=O)[C@H]3CC[C@H]12)OCc1ccccc1	0%[17.4 µM]	x	-3%[12.8 µM]	-12%[17.5 µM]	x	x

Bioassay records as filed in PubChem BioAssay.
